KCNH2 WT inh = KCNH2 (human, wildtype) channel inhibition; activity change, % at 1.84 µM; Q12809; U2OS, BacMam KCNH2, thallium flux FluxOr; hits give low values; hit rate 0.37% among 340,000;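 active means maximum activity change below -70%; inconclusive means maximum activity change between -70% and -50%; inactive means maximum activity change above -50%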
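U2OS cells were transduced with wild-type KCNH2 virus (2.03 x 10^8 / mL) for 4 h at room temperature, then cultured overnight at 37 C. Thallium flux was read with FluxOr dye. Rate constants were normalized to DMSO controls.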
ClpP mod = qHTS Assay for Activators of ClpP; purified B. subtilis ClpP, FRET peptide cleavage, 20 min; hit rate 1.9% among 340,000; ATP-dependent Clp protease proteolytic subunit (Bacillus subtilis (strain 168)), P80244; Potency, µM (titrated, usually from 57.5 µM); AID 651965, 2013; active means well fitted falling curve with a large enough effect; inconclusive means small, poorly fitted or top-dose-only effect; inactive means no such curve, though single readings can be large or run the other way; further: the source files actives as falling curves though it sought activators and does not explain the sign; nearly all actives have a fitted effect of over 65% in size
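Buffer: 100 mM Tris/HCl pH8, 100 mM KCl, 0.05% low protease BSA, 2.5% glycerol, 0.01% Tween-20. ClpP 10 microg/mL final; 20 min RT; delta FRET normalized to ADEP and DMSO controls.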
LDHA block = blocks human lactate dehydrogenase A; P00338; purified LDHA, NADH/diaphorase-resazurin fluorescence; hits give low values; activity change, % (values are at about 110 or 230 µM); hit rate 0.15% among 480,000; AID 1347041; in the data active means activity change below about -30%; inconclusive means mostly about -25% to -30%
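Human LDH5 at 2 nM final in Tris HCl pH 7.4 with 0.06 mM NADH and 0.2 mM pyruvate, reacted 5 minutes at room temperature. Remaining NADH coupled via diaphorase/resazurin; resorufin fluorescence read at 0 and 20 minutes, normalized to enzyme-free and DMSO wells.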
Chronic BCR inh = blocks chronic active B-cell receptor signaling; ABC-DLBCL IkBa-CBG/CBR reporter, luminescence ratio, 4 h; hit rate 0.05% among 340,000; AID 493014; Potency, µM (series often up to 46.1 µM), hits mostly inhibitors; active means well fitted inhibition curve with a large enough effect in the signal ratio, with a control signal flat, not every such curve was filed as active; inconclusive means small, poorly fitted or top-dose-only effect, or effect the other way, or a change in a side signal; the % refers to the signal ratio
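TMD8 ABC-DLBCL cells carrying doxycycline-inducible green luciferase fused to IkappaBalpha plus unfused red luciferase were exposed to compounds (up to 46 uM) for 4 hrs at 37C. Activity came from the overlap-corrected green/red luminescence ratio.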
ALOX12 inh = inhibitors of human 12S-lipoxygenase ALOX12. P18054. purified 12hLO, xylenol orange hydroperoxide absorbance. Potency, µM (doses to about 108 µM), actives largely listed as inhibitors. hit rate 1.1% among 580,000. AID 1671190; active means well fitted inhibition curve with a large enough effect; inconclusive means small, poorly fitted or top-dose-only effect, or another doubt; inactive means no such curve, though single readings can be large or run the other way
Target sequence (P18054 whole entry, looked up): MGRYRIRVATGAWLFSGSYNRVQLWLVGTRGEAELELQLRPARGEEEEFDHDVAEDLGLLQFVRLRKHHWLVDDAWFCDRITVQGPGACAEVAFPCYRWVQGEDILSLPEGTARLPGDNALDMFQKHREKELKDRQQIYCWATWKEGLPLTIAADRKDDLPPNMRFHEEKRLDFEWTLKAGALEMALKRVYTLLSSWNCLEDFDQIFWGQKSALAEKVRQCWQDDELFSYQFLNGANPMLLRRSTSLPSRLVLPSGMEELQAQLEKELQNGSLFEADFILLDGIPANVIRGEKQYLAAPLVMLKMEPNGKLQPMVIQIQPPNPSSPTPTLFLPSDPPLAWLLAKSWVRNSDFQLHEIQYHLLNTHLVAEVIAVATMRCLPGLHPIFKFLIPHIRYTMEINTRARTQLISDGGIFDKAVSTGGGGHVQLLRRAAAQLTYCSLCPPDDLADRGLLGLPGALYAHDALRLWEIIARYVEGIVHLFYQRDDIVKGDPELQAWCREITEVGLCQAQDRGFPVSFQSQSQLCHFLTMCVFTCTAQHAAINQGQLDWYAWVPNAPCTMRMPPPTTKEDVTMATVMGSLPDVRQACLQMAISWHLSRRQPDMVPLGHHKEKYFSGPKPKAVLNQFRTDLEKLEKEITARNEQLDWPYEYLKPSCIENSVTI
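Hydroperoxide product was detected by ferrous iron/xylenol orange as the 573 to 405 nm absorbance ratio. Arachidonic acid at 40 uM (final) was turned over for 30 min at room temperature by 150 nM human 12hLO, pH 7.0 Hepes buffer, after 15 min compound preincubation.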
KCNH2 3.1 inh = inhibitors of human KCNH2 3.1 potassium channel isoform. AID 720553. U2OS KCNH2 3.1, thallium flux FluxOr; hits give low values. activity change, % (tested at about 1.8 µM). hit rate 0.95% among 340,000;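 active means maximum activity change below -70%; inconclusive means maximum activity change from -70% to -50%; inactive means maximum activity change above -50%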;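 further: thallium influx rate constant from kinetic fluorescence after stimulation buffer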
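Normalized rate constant (relative to positive and negative DMSO controls) derived from a 2 min kinetic fluorescence read after stimulation; U2OS cells expressing the 3.1 isoform via virus at 1.77 x 10^8 /mL.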
Numbers stand for hits; - = inactive; ? = inconclusive; . = no result shown; [ ] = remark or other dose. The list is not random: actives were taken first. Their share in the collection is about 3%.

SMILES | KCNH2 WT inh | ClpP mod | LDHA block | Chronic BCR inh | ALOX12 inh | KCNH2 3.1 inh
CCc1nc2ccccc2n1CCCCOc1ccccc1C | . | - | - | . | 40µM | .
O=C(CSc1oc(-c2ccccc2)nc1S(=O)(=O)c1ccc(Cl)cc1)c1ccccc1 | . | - | - | . | 7.9µM | .
COc1ccccc1CN1CCN(C(=O)c2ccco2)CC1 | - | - | - | ? | ? | -
OCCCCCNc1ncnc2ccccc12 | - | - | - | - | - | -
COc1ccc(-c2cc3c(=O)n(CC(=O)NCCCN4CCC(Cc5ccccc5)CC4)ncn3n2)cc1 | -111 | - | - | - | - | -71
CCN(CC)C(=O)c1sc(NC(=O)C2c3ccccc3Oc3ccccc32)c(C#N)c1C | . | . | - | . | ? | .
CN1CCC(C(=O)c2ccccc2)C1=O (stereo not given) | . | . | - | . | ? | .
Cc1ccccc1OCCSc1nc2ccc(NC(=O)c3ccccc3)cc2s1 | . | - | - | . | - | .
COc1cc(/C=C2/SC(=S)N(Cc3ccccc3)C2=O)cc(Cl)c1O | - | - | - | ? | ? | -
CCCn1c2ccccc2c2cnn(CC(=O)NC3CCCCC3)c(=O)c21 | -226 | - | - | - | - | -
CNC(=S)N/N=C/c1c(C)c(C(=O)c2ccc(F)cc2)n2ccccc12 | - | . | - | - | 35µM | -
CCN1C(=O)[C@H]2[C@@H](c3ccc(-c4cccc(Cl)c4)c(OC)c3)N3CCC[C@@]3(C(=O)OC)[C@H]2C1=O | - | - | - | - | 50µM | -
CC(C)c1ccc(NC(=O)CN2CCN(C(=O)c3cccs3)CC2)cc1 | . | . | - | . | - | .
COc1ccc(CC(=O)N2Cc3ccccc3CC23CCCN(C(=O)CCN)C3)cc1 (stereo not given) | . | . | . | . | -[6.33 µM] | .
COc1ccc(-c2cc(C(=O)N3CCCC(C(F)(F)F)C3)c3ccccc3n2)cc1 (stereo not given) | - | - | - | - | - | -
CC1CCC/C(=C(\C#N)C(N)=S)C1 (stereo not given) | . | . | - | . | - | .
COc1ccc(NC(=S)NC(=O)Cc2ccccc2)cc1 | - | - | - | - | - | -
CC(C)(C)NC(=O)C1CCC(C)(C(=O)O)C1(C)C (stereo not given) | - | - | - | - | - | -
CC(C)(C)C(=O)OCC1CCC[N+]2(C)CCCCC12 (stereo not given) | . | . | - | . | 28µM | .
O=C(Cn1nc2n(c1=O)CCCCC2)Nc1ccc(Cl)cc1 | . | . | . | . | - | .
O=c1c2c(nc(NCCO)n1CC1CCCCC1)-c1ccccc1CC21CCCC1 | - | 28µM | - | ? | ? | -
COc1cccc(-c2ccc(NC(=O)C3CCCN(CCCn4cccn4)C3)cc2)c1 (stereo not given) | - | - | - | - | ? | -83.8
Cc1ccc(O)c(NC(=O)CCC2CCCCC2)c1 | - | - | - | - | - | -
CCC(C)NC(=O)C1=Cc2sc3c(c2CS1)CCCC3 (stereo not given) | . | . | - | . | 14µM | .
O=C(CSc1nnnn1-c1ccc(F)cc1)c1ccc(O)c(O)c1 | - | . | - | - | 14µM | -
SMILES | KCNH2 WT inh | ClpP mod | LDHA block | Chronic BCR inh | ALOX12 inh | KCNH2 3.1 inh
CN(C(=O)c1cc(C2CC2)[nH]n1)C1CCc2nn(CC3CC3)c(=O)n2CC1 (stereo not given) | . | . | . | . | - | .
Cc1ccc2nc(-c3ccccc3)cc(C(=O)NCCCn3ccnc3)c2c1 | - | 16µM | - | - | - | -
Cc1ccc(OC(=O)C2c3ccccc3Oc3ccccc32)cc1C | -131.2 | - | - | - | - | -
Cc1cccn2c(=O)c(C(=O)NC3CCCCC3C)c(O)nc12 (stereo not given) | - | 28µM | - | - | - | -
CC1CCCN(S(=O)(=O)c2cccc(-c3cn4cccnc4n3)c2)C1 (stereo not given) | - | ? | - | - | - | -109.7
O=c1c(-c2ccccc2)coc2c(CN3CCCC3)c(O)ccc12 | - | 28.2µM | - | - | - | -
S=C(NN=C1CCCCCC1)NC1CCCCC1 | . | . | - | . | ? | .
Cn1c(=O)c2nc(-c3ccccc3)oc2c2ccccc21 | - | 11µM | - | - | - | -
CCOCc1ccccc1CNC(=O)c1ccc2c(c1)NC(=O)CS2 | . | . | - | . | - | .
CC(C)Oc1ccc(S(=O)(=O)N2CCOCC2)cc1NC(=O)CCCSc1ccccc1 | - | - | - | ? | - | -72.2
Cc1ccc2c(c1C)OC(=O)CC2(C)C | - | 32µM | - | - | - | -
CC1(C)CC(n2c(NCCO)nc3c(c2=O)C2(CCCC2)Cc2ccccc2-3)CCO1 (stereo not given) | - | 32µM | - | - | - | -
COc1ccc2cc(CN(Cc3cccnc3)S(=O)(=O)c3ccccc3)c(=O)[nH]c2c1 | - | ? | - | - | 45µM | -
CC(=O)C1=C(C)N(CC2CC2)C(=O)N[C@H]1c1ccc(Br)cc1 | - | - | - | - | - | -
O=C(Oc1ccccc1)N1CCOCC1 | - | - | - | - | - | -
COc1ccc(C2CC(=O)N(CCCN(C)CCc3ccc(OC)c(OC)c3)C2)cc1 (stereo not given) | . | - | - | ? | ? | -
CC(C)c1noc(C(C)Nc2ccc3oc(C(C)(C)C)nc3c2)n1 (stereo not given) | . | . | - | . | - | .
CCOC(=O)c1ccc(N2CCN(CC)CC2)c(NC(=O)COc2ccc(OC)cc2)c1 | . | . | - | . | - | .
COC(=O)C1=C(C)N=C2SC=C(CC(=O)N3CCCCC3)N2C1c1ccc(Cl)cc1 (stereo not given) | . | . | . | . | - | .
CCOC(=O)N1CCN(c2nc(=S)n(-c3ccccc3)c(C)c2C(C)=O)CC1 | - | - | - | - | 31.6µM | -
S=C(NCc1ccc(Cl)cc1)NCc1ccccn1 | - | - | - | - | - | -
Cc1ccc(C)c(N2CCN(S(=O)(=O)c3ccc4c(c3)CCN4C(=O)CCC(=O)O)CC2)c1 | - | - | - | - | - | -
O=C(N/N=C/c1cc(Br)c(Br)o1)c1cc2ccccc2o1 | - | - | -44 | - | - | -
COc1ccc(C(=S)N2CCOCC2)cc1OC(=O)c1cccc([N+](=O)[O-])c1 | - | - | - | - | - | -
Cc1noc(C)c1C(c1ccccc1)S(=O)(=O)c1ccccc1 (stereo not given) | -140 | - | - | - | - | -
C[C@](N)(Cc1ccc(O)c(O)c1)C(=O)O | - | - | - | - | ? | -
Cn1c(N2CCN(C(c3ccccc3)c3ccccc3)CC2)nc2ccccc21 | - | - | - | - | - | -86
O=C1C(=O)N(c2ccccn2)C(c2cccc(F)c2)/C1=C(/O)c1ccccc1 (stereo not given) | - | - | - | - | . | -102
S=C(NCc1ccccc1)NC1CCCCC1 | - | - | - | - | - | -

Source: PubChem BioAssay (National Center for Advancing Translational Sciences (NCATS))
